Experimental data taken from PubChem BioAssay (Tox21).
Values joined by “and” are separate entries in the source; they are usually repeats but may differ in a detail not shown here. Equal entries are not always repeated. Records with an inconclusive call do not appear. The source holds several records for some structures; these can differ, active in one and inactive in another. Active and inactive are the calls of the source. Unless noted, calls come from the whole dose curve.

Tests used:
[1] = Nuclear factor erythroid 2-related factor 2/antioxidant responsive element (Nrf2/ARE) small molecule agonists: qHTS cell viability counter screen in human keratinocytes (AID 1919968; active = well fitted curve in the direction sought with a large enough effect in the repeat runs; an effect the other way counts as inactive or inconclusive; note: nearly all actives have a fitted effect of over 55% in size; note: potency is the fitted concentration of half-maximal effect)
Summary of the method: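 Parallel cytotoxicity read: KeratinoSens HaCaT cells, compound treatment 23 h, viability by CellTiter-Fluor fluorescence 1 h post-reagent.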

[2] = Nuclear factor erythroid 2-related factor 2/antioxidant responsive element (Nrf2/ARE) small molecule agonists: luciferase reporter gene qHTS assay in human keratinocytes (AID 1919969); note: nearly all actives have a fitted effect of over 35% in size; note: potency is the fitted concentration of half-maximal effect
[3] = target: Gonadotropin-releasing hormone receptor (Homo sapiens) (UniProt P30968); test: Human gonadotropin-releasing hormone receptor (GnRHR) small molecule agonists, calcium flux assay in GnRHR-HEK293 cells (AID 1920063); note: nearly all actives have a fitted effect of over 35% in size; note: potency is the fitted concentration of half-maximal effect
Gonadotropin-releasing hormone receptor (Homo sapiens), sequence (P30968 whole entry, looked up): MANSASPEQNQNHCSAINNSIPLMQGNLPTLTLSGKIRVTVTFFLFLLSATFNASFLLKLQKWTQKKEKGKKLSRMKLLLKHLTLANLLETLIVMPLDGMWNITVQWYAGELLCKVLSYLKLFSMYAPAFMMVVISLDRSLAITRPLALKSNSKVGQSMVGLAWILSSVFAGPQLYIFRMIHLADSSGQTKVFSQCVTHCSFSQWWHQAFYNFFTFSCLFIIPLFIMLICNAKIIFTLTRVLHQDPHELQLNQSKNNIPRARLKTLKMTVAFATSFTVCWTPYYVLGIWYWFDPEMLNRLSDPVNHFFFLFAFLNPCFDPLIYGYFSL
Summary of the method: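 Calcium flux, agonist mode, human GnRHR stably integrated in HEK293; dye 1 h at 37 C before compound; Ex/Em=480/540 kinetic read, 3 min; 15 concentrations, triplicate.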

[4] = target: KiSS-1 receptor (Homo sapiens) (UniProt Q969F8); test: Human kisspeptin (KISS1R) small molecule agonists, calcium flux assay in KISS1R-HEK293 cells (AID 1920064; active = well fitted curve in the direction sought with a large enough effect in the repeat runs; an effect the other way counts as inactive or inconclusive; note: potency is the fitted concentration of half-maximal effect)
KiSS-1 receptor (Homo sapiens), sequence (Q969F8 whole entry, looked up): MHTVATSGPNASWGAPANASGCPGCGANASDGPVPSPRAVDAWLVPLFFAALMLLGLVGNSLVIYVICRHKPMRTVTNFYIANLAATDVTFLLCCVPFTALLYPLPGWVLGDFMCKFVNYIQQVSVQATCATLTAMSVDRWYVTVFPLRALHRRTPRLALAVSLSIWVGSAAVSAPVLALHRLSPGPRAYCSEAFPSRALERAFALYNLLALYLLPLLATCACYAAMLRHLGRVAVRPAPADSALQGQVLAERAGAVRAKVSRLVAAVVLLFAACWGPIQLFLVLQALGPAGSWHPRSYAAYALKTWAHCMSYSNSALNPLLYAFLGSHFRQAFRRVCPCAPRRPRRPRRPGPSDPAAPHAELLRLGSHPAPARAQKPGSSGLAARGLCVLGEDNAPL
Summary of the method: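 Triplicate 15-concentration series were applied to dye-loaded human KISS1R HEK293 cells, and agonist-evoked calcium fluorescence was captured for 3 min.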

[5] = G protein-coupled receptor (GPCR) small molecule agonists, calcium flux assay: HEK293 wild type cell line counter screen (AID 1920065); note: potency is the fitted concentration of half-maximal effect
Summary of the method: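 Non-specific calcium responders were flagged by adding DMSO-dissolved compounds to dye-loaded cells and reading 480/540 nm fluorescence each second for 3 min; ATP served as positive control.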

[6] = p53 small molecule agonists, cell-based qHTS assay with human liver microsomes: qHTS cell viability counter screen (AID 1963579); note: nearly all actives have a fitted effect of over 45% in size; note: potency is the fitted concentration of half-maximal effect
Summary of the method: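 HLM-supplemented (0.5 mg/mL final) and NADPH-supplemented (0.5 mg/mL final) p53RE-bla cultures, 4,000 cells per well, were dosed with compounds in DMSO for 16 h at 37 C; luminescent ATP detection (CellTiter-Glo, 30 min, room temperature) quantified surviving cells.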

[7] = p53 small molecule agonists, cell-based qHTS assay with rat liver microsomes: qHTS cell viability counter screen (AID 1963580); note: nearly all actives have a fitted effect of over 45% in size
Summary of the method: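 Rat liver microsome (0.5 mg/mL final) and NADPH (0.5 mg/mL final) co-incubation with compounds for 16 h at 37 C on HCT-116 p53RE-bla cells; cytotoxicity taken from intracellular ATP luminescence.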

[8] = p53 small molecule agonists, cell-based qHTS assay: qHTS cell viability counter screen (AID 1963581); note: nearly all actives have a fitted effect of over 45% in size
Summary of the method: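 Multiplexed with the reporter read, a CellTiter-Glo step (30 min, room temperature) gauges ATP-based viability of HCT-116 p53RE-bla cells after 16 h compound incubation at 37 C.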

[9] = p53 small molecule agonists, cell-based qHTS assay (AID 1963582; active = well fitted activation curve with a large enough effect in the signal ratio in the repeat runs, not every such curve was filed as active; the % refers to the signal ratio; note: potency is the fitted concentration of half-maximal effect)
Summary of the method: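 Beta-lactamase reporter cells (p53RE-bla) treated with compounds for 16 h at 37 C; FRET substrate, 2 h, room temperature; fluorescence intensity.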

[10] = target: 5-hydroxytryptamine receptor 2A (Homo sapiens) (UniProt P28223); test: 5-hydroxytryptamine receptor 2A (HTR2A) small molecule antagonists, cell-based qHTS assay (AID 1963586); note: nearly all actives have a fitted effect of over 45% in size
5-hydroxytryptamine receptor 2A (Homo sapiens), sequence (P28223 whole entry, looked up): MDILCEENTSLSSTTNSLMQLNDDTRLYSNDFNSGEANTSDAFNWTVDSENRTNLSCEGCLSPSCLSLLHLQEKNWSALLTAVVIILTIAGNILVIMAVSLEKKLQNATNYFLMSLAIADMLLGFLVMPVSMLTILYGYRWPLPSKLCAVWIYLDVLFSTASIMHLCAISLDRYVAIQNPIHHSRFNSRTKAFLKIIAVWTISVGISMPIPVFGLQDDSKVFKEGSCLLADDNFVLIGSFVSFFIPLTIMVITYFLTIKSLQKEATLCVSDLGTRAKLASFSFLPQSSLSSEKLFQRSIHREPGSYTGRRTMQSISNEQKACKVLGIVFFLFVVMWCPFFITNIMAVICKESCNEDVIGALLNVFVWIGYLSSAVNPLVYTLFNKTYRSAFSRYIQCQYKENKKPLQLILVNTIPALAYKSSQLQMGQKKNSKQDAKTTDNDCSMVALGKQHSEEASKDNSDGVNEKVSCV
Summary of the method: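 CHO cells stably expressing human HTR2A were plated for 18 h at 37 C, then loaded with calcium dye for 1 h. Compounds were preincubated 5 min at room temperature before DOI (4 nM solution) was added. Kinetic fluorescence was read for 3 min.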

[11] = target: 5-hydroxytryptamine receptor 2A (Homo sapiens) (UniProt P28223); test: 5-hydroxytryptamine receptor 2A (HTR2A) small molecule agonists, cell-based qHTS assay (AID 1963587); note: nearly all actives have a fitted effect of over 30% in size
Summary of the method: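 Kinetic calcium-flux fluorescence (2 min, 1 sec intervals) after compound addition in agonist mode. HTR2A-CHO cells were cultured 18 h, then dye-loaded 1 h at 37 C.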

[12] = target: Muscarinic acetylcholine receptor M1 (Homo sapiens) (UniProt P11229); test: Cholinergic receptor muscarinic 1 (CHRM1) small molecule antagonists, cell-based qHTS assay (AID 1963588); note: nearly all actives have a fitted effect of over 40% in size
Muscarinic acetylcholine receptor M1 (Homo sapiens), sequence (P11229 whole entry, looked up): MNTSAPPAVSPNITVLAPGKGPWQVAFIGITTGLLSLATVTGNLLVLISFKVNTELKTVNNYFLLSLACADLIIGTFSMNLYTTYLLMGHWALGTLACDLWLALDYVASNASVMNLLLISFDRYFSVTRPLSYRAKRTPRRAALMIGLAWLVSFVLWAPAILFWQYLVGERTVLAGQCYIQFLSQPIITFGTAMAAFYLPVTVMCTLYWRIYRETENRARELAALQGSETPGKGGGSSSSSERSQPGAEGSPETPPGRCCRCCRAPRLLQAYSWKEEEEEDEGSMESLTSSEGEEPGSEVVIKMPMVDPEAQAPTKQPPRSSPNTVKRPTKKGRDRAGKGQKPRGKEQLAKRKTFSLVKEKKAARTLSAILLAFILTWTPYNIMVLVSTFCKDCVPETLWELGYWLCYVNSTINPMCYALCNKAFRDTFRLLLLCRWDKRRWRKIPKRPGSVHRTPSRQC
Summary of the method: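 Compounds were tested at 15 concentrations in three independent runs. Dye-loaded CHRM1-CHO cells were exposed 5 min at room temperature before stimulation by acetylcholine added at 50nM. Intracellular calcium was read kinetically on FDSS for 3 min.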

[13] = target: Muscarinic acetylcholine receptor M1 (Homo sapiens) (UniProt P11229); test: Cholinergic receptor muscarinic 1 (CHRM1) small molecule agonists, cell-based qHTS assay (AID 1963589); note: nearly all actives have a fitted effect of over 35% in size
Summary of the method: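 qHTS, 15-point titration, 3 independent runs: compounds pin-transferred onto dye-loaded CHRM1-CHO cells (human M1), calcium fluorescence followed every second to detect agonism.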

[14] = cAMP Responsive Elements (CRE) small molecule agonists, cell-based qHTS assay (AID 1963590)
Summary of the method: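 Quantitative HTS for CRE agonists: HEK 293T CRE-bla cells, overnight plating, 3 h compound incubation at 37 C/5% CO2, then 2 h room-temperature LiveBLAzer B/G FRET substrate loading.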

[15] = cAMP Responsive Elements (CRE) small molecule antagonists, cell-based qHTS assay (AID 1963591; active = well fitted inhibition curve with a large enough effect in the signal ratio in the repeat runs, not every such curve was filed as active; the % refers to the signal ratio)
Summary of the method: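 Fluorescence intensity from cleaved LiveBLAzer B/G substrate (2 h, room temperature) quantified CRE-bla activity in HEK 293T cells exposed 3 h to compound with 0.25 uM final NKH477.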

[16] = target: Beta-2 adrenergic receptor (Homo sapiens) (UniProt P07550); test: Adrenergic beta2 receptor (ADRB2) small molecule antagonists, cell-based qHTS assay (AID 1963592); note: series mostly up to about 92 µM; nearly all actives have a fitted effect of over 50% in size
Beta-2 adrenergic receptor (Homo sapiens), sequence (P07550 whole entry, looked up): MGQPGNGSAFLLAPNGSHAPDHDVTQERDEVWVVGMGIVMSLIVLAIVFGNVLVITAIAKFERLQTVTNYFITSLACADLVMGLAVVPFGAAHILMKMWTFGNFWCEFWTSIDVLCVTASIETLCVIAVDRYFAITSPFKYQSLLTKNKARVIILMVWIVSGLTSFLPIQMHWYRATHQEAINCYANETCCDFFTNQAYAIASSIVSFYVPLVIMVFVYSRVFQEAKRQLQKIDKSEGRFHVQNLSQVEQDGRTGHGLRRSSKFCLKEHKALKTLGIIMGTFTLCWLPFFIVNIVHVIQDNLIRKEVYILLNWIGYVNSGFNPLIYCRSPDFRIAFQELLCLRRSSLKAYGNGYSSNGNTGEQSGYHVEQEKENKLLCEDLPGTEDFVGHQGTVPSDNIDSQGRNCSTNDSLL
Summary of the method: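 Assay format: CHO-ADRB2 cells, 18-20hr seeding at 37C/5% CO2, then compound plus 1nM isoproterenol agonist mix for 0.5hr RT. Homogeneous time-resolved fluorescence cAMP detection after 1hr, expressed as 665/615 nm ratio.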

[17] = target: Beta-2 adrenergic receptor (Homo sapiens) (UniProt P07550); test: Adrenergic beta2 receptor (ADRB2) small molecule agonists, cell-based qHTS assay (AID 1963593); note: potency is the fitted concentration of half-maximal effect;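 for activation: CHO cells stably overexpressing human ADRB2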
Summary of the method: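 CHO cells stably over-expressing ADRB2 were plated overnight at 37C, then dosed with compounds plus a stimulation mix containing 100uM IBMX and 25uM Ro-20-1724 for 0.5hr at room temperature. cAMP was measured by HTRF competition, 1hr.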

[18] = target: D(2) dopamine receptor (Homo sapiens) (UniProt P14416); test: Dopamine D2 receptor (DRD2) small molecule agonists, cell-based qHTS assay (AID 1963594); note: nearly all actives have a fitted effect of over 35% in size
D(2) dopamine receptor (Homo sapiens), sequence (P14416 whole entry, looked up): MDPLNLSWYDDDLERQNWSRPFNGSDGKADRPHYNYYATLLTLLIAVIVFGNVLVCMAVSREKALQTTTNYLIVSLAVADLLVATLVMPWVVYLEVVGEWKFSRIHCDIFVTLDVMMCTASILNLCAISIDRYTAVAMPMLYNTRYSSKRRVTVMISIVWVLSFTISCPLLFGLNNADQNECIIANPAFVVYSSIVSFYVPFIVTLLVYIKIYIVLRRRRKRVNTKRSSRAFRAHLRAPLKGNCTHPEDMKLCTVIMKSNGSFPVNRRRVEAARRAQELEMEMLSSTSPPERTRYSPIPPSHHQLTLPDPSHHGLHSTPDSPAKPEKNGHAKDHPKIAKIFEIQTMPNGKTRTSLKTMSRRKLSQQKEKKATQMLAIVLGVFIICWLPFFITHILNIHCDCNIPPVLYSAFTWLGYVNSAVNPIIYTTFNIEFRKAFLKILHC
Summary of the method: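 cAMP accumulation in DRD2-HEK293 cells measured by HTRF after 1 h detection; compounds added 10 min before NKH477 (200nM […]) forskolin-analogue stimulation, 30 min at room temperature, with Ro20-1724 present at 0.1 mM final.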

[19] = target: D(2) dopamine receptor (Homo sapiens) (UniProt P14416); test: Dopamine D2 receptor (DRD2) small molecule antagonists, cell-based qHTS assay (AID 1963595; active = well fitted inhibition curve with a large enough effect in the signal ratio in the repeat runs, with a control signal flat; the % refers to the signal ratio)
Summary of the method: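 Cells were plated and grown for 24 h at 37 °C. Ro20-1724 (0.1 mM final) went in first, then compound for 10 min. NKH477 (200 nM) with quinpirole (12 nM) followed for 30 min at RT, then HTRF detection reagents for 1 h.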

[20] = p53 small molecule agonists, cell-based qHTS assay with human liver microsomes (AID 1963577);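 note: p53 response element beta-lactamase reporter cells with liver microsomes plus NADPH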
Summary of the method: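 Reporter activation was measured by LiveBLAzer fluorescence intensity in p53RE-bla cells, which had been exposed to compounds for 16 h at 37 C alongside 0.5 mg/mL human liver microsomes and 0.5 mg/mL NADPH (final concentrations).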

Measured: Potency

CCCO[Si](OCCC)(OCCC)OCCC
not listed: [20]
inactive: all other assays above

NCCN1CCNC1=O
not listed: [6] | [14] | [17]
inactive: all other assays above

O=C(O)c1ccccc1OP(=O)(O)O
not listed: [7] | [13] | [14] | [17]
inactive: all other assays above

CCCCCC(=O)O[C@]1(C(C)=O)CC[C@H]2[C@@H]3CCC4=CC(=O)CC[C@]4(C)[C@H]3CC[C@@]21C
20.3 µM (active) and inactive: [6]
active: [1] 30.4 µM
not listed: [9] | [14] | [15]
inactive: all other assays above

O=C1OC(=O)C2CC=CCC12 (stereo unspecified)
not listed: [7] | [20]
inactive: all other assays above

O=C[C@H](O)[C@@H](O)[C@H](O)[C@H](O)CO
not listed: [20]
inactive: all other assays above

CCCOCCOCCO
not listed: [17] | [20]
inactive: all other assays above

CC(C)(O)C(=O)O
not listed: [6] | [20]
inactive: all other assays above

CCOC(/C=C(\C)CCC=C(C)C)OCC
not listed: [9] | [12] | [20]
inactive: all other assays above

Oc1ccc(/C=C/c2cc(O)cc(O)c2)cc1
active: [2] 4.9 µM and 7.7 µM and 11.9 µM
not listed: [10] | [11] | [12] | [13] | [14] | [20]
inactive: all other assays above

O=S(=O)(O)c1cccc2ccccc12
not listed: [11] | [12] | [17] | [19] | [20]
inactive: all other assays above

C1CCSC1
not listed: [12] | [13] | [20]
inactive: all other assays above

CCN(CC)c1ccc2c(C)cc(=O)oc2c1
active: [9] 25.9 µM and 32.4 µM
not listed: [14] | [15] | [19] | [20]
inactive: all other assays above

NC(=Nc1ccccc1)Nc1ccccc1
19.3 µM (active) and inactive: [2]
active: [3] 5.49 µM and 15.1 µM | [4] 21.4 µM and 23.9 µM | [5] 15.5 µM
inactive: [1] | [6] | [7] | [9] | [14] | [15] | [16] | [18] | [19]

Cc1oc(C)c(C(=O)Nc2ccccc2)c1C
not listed: [6] | [11] | [20]
inactive: all other assays above

CCC(C)(C)CC
not listed: [6] | [11] | [20]
inactive: all other assays above

CC(=O)CC(=O)Nc1ccc2[nH]c(=O)[nH]c2c1
not listed: [7] | [13] | [20]
inactive: all other assays above

Cc1ccc(C(=O)Nc2ccc(S(=O)(=O)O)c3cc(S(=O)(=O)O)cc(S(=O)(=O)O)c23)cc1NC(=O)c1cccc(NC(=O)Nc2cccc(C(=O)Nc3cc(C(=O)Nc4ccc(S(=O)(=O)O)c5cc(S(=O)(=O)O)cc(S(=O)(=O)O)c45)ccc3C)c2)c1
not listed: [16] | [20]
inactive: all other assays above

CCCCCCCC(=O)N(C)C
not listed: [8] | [20]
inactive: all other assays above

CN1N=C(C(N)=O)CCC1=O
not listed: [8] | [20]
inactive: all other assays above

NCCNCCO
not listed: [6] | [20]
inactive: all other assays above

O=C(c1ccc(O)cc1O)c1ccc(O)cc1O
not listed: [9] | [14] | [16] | [17] | [20]
inactive: all other assays above

c1ccc2c(c1)CCc1ccccc1N2
active: [2] 61.4 µM
not listed: [10] | [15] | [16] | [20]
inactive: all other assays above

C1CCC(SSC2CCCCC2)CC1
not listed: [10] | [18] | [20]
inactive: all other assays above

CO[C@H]1C=CO[C@@]2(C)Oc3c(C)c(O)c4c(O)c(c(/C=N/N5CCN(C)CC5)c(O)c4c3C2=O)NC(=O)/C(C)=C\C=C[C@H](C)[C@H](O)[C@@H](C)[C@@H](O)[C@@H](C)[C@H](OC(C)=O)[C@@H]1C
inactive: [1] | [2] | [3] | [4] | [5] | [6] | [8]

COc1cc(OC)nc(O[C@H](C(=O)O)C(OC)(c2ccccc2)c2ccccc2)n1
not listed: [7] | [20]
inactive: all other assays above

NS(=O)(=O)c1cc2c(cc1C(F)(F)F)NC(Cc1ccccc1)NS2(=O)=O (stereo unspecified)
active: [17] 1.5 µM
not listed: [10] | [20]
inactive: all other assays above

Cc1cccc(Cl)c1
not listed: [8] | [17] | [19] | [20]
inactive: all other assays above

O=Cc1ccc([N+](=O)[O-])cc1
not listed: [7] | [17] | [20]
inactive: all other assays above

CO[C@@H]1[C@@H](O[C@@H]2O[C@H](C)[C@@H](O[C@H]3C[C@@](C)(O)[C@@H](O)[C@H](C)O3)[C@H](N(C)C)[C@H]2O)[C@@H](CC=O)C[C@@H](C)[C@@H](O[C@@H]2CC[C@H](N(C)C)[C@@H](C)O2)/C=C/C=C/C[C@@H](C)OC(=O)C[C@H]1OC(C)=O
not listed: [6] | [17] | [20]
inactive: all other assays above

O=C(O)CONC(=O)c1ccccc1
not listed: [8] | [20]
inactive: all other assays above
